From PubChem BioAssay come the findings set out here.

The test system of one assay is Noggin (protein binding on small-molecule microarray). Description: small molecules binding Noggin protein – biochemical, 635/667 nm fluorescence, primary screen (AID 1095).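 Also: score merges 667 nm feature fluorescence with signal to noise over triplicate slides.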 The note with it: 635 nm fluorescence, higher = more signal.
In turn, `COC(=O)C(CC#Cc1ccc2c(c1)[C@]1(C(=O)N2)[C@H](C(=O)N2CCCCCCC2)[C@H]2C(=O)O[C@H](c3ccccc3)[C@H](c3ccccc3)N2[C@@H]1c1ccc(O)cc1)C(=O)OC` returned a composite z-score of -0.805.
On to `C=C[C@H](OC)[C@@H](OC(=O)Nc1ccc(SC)cc1)c1ccc(O)c(F)c1`, for which the composite z-score is -0.0413.
For `O=C1O[C@@H](c2ccccc2)[C@@H](c2ccccc2)N2[C@@H](c3ccc(OCCO)cc3)[C@]3(C(=O)Nc4ccc(C#CCCO)cc43)[C@@H](C(=O)N3CCN(c4ncccn4)CC3)[C@H]12`, the composite z-score was 1.24.
The molecule `C=CCC(OC(C)=O)[C@@H]1[C@@H](N(Cc2cccc3ccccc23)C(=O)Cc2ccc(F)cc2)c2cc(OCCCO)ccc2N1C(=O)Cc1ccc2ccccc2c1` (stereo partly specified) showed a composite z-score of -0.594.
In the case of `O=C1O[C@@H](c2ccccc2)[C@@H](c2ccccc2)N2[C@@H](c3ccc(O)cc3)[C@]3(C(=O)Nc4ccc(C#CC5(O)CCCCCC5)cc43)[C@@H](C(=O)Nc3nc4ccccc4s3)[C@H]12`, the composite z-score worked out at 1.26.
`C#CCCCON=C1C[C@@H](O)[C@@H](O)[C@@H]2[C@@H]3C(=O)N(Cc4ccc5c(c4)OCO5)C(=O)[C@@H]3CC[C@@H]12`: the composite z-score was -0.0201.
Consider `O=C1O[C@H](c2ccccc2)[C@H](c2ccccc2)N2[C@H]1[C@@H](C(=O)NC[C@H](O)c1ccccc1)[C@]1(C(=O)Nc3ccc(C#CC4(O)CCCCCC4)cc31)[C@H]2c1ccc(OCCO)cc1`, for which the composite z-score was 0.423.
For `CCOC(=O)C1=C[C@@H](c2ccccc2)N(S(=O)(=O)c2ccc(C)cc2)[C@H]1c1ccc(F)cc1`, the composite z-score came to 0.512.
Same read-out and setting: under `O=[N+]([O-])c1ccc(C[n+]2ccc3ccc(O)cc3c2)o1` stands -0.147.

For the next assay, the target named is Neurogenic locus notch homolog protein 3 (Homo sapiens) (UniProt Q9UM47). Description: small molecules binding NOTCH3 protein – biochemical, 635/667 nm fluorescence, primary screen (AID 1096). As to conditions: small-molecule microarray, 635 nm fluorescence, higher = more signal.
Sequence of Neurogenic locus notch homolog protein 3 (Homo sapiens) (Q9UM47 whole entry, looked up): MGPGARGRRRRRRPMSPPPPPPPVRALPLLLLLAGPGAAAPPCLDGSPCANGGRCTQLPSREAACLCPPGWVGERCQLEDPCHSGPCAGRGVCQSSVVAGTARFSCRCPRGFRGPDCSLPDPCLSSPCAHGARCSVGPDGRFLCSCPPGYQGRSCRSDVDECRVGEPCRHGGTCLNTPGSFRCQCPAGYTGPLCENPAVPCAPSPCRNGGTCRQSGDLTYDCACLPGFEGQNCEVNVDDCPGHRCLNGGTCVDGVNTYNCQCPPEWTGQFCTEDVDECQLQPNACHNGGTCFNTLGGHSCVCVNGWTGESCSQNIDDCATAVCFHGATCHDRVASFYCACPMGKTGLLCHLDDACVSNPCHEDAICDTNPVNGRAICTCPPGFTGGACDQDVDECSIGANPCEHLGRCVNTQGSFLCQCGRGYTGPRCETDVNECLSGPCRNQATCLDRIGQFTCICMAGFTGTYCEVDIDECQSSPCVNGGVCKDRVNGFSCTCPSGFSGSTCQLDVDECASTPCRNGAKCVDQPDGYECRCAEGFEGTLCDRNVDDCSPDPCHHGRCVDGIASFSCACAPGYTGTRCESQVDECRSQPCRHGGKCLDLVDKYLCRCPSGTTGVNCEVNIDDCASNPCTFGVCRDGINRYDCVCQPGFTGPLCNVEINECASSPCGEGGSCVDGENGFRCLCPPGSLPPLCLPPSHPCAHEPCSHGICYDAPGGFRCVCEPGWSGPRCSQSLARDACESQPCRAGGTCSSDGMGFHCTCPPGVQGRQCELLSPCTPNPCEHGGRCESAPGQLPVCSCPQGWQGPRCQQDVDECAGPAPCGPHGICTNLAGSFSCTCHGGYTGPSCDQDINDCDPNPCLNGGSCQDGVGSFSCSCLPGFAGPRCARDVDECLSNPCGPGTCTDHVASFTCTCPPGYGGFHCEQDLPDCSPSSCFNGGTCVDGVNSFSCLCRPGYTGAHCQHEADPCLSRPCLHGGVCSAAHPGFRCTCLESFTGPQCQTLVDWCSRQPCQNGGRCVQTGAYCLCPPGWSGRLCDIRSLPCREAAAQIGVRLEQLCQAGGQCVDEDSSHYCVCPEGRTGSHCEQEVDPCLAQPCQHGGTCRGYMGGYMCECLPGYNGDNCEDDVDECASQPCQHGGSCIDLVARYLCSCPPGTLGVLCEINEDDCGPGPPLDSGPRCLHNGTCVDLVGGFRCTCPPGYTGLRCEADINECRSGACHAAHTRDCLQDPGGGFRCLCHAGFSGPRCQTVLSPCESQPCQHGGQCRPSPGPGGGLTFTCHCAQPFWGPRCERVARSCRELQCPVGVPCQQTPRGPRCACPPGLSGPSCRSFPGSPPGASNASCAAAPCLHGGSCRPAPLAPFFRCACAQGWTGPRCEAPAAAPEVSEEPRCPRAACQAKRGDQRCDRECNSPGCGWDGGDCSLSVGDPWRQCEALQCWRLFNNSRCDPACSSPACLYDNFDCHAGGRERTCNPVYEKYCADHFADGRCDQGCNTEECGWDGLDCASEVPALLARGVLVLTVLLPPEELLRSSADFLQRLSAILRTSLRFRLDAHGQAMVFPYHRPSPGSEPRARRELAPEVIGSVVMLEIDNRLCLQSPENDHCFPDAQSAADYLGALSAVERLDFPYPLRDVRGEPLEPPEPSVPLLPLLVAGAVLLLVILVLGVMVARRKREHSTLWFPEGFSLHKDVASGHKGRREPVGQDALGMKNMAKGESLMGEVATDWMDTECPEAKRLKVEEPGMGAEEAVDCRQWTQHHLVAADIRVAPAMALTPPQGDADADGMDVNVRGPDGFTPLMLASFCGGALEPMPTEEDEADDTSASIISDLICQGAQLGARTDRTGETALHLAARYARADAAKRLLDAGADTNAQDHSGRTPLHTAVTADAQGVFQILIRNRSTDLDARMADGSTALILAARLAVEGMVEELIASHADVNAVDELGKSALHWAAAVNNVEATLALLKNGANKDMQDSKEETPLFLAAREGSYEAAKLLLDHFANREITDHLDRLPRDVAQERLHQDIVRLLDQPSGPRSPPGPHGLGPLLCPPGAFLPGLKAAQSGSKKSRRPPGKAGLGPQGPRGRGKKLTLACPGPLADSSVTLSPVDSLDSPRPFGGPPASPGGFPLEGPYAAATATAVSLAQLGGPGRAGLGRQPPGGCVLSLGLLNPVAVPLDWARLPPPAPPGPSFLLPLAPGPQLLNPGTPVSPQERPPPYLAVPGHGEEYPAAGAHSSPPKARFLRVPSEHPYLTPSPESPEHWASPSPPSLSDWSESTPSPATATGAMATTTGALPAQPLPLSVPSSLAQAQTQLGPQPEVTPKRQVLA
For the molecule `CCCNC(=O)[C@@]1(Sc2ccc(C)cc2)CC(=O)N(Cc2ccccc2Cl)[C@@H]1c1ccc(CO)cc1`, the composite z-score stood at 1.11.
The same measure, in the same setting: under `C[C@H]1COC(=O)[C@H](Cc2ccccc2)NC(=O)[C@@H](C)COC(=O)[C@H](Cc2ccccc2)NC1=O` stands 1.13; under `CC(C)N1CC=CC23O[C@@H]4/C=C\CCCOC(=O)C4[C@H]2C(=O)N(CCO)[C@@H]3C1=O` (stereo partly specified), -0.0811.
`COC(=O)[C@@]1(Cc2ccc(OC)cc2)[C@H]2c3cc(C(=O)N(C)C)n(CCc4ccc(OC)c(Br)c4)c3C[C@H]2CN1C(=O)c1ccccc1` had a composite z-score of 1.01.
Same read-out and setting: under `COCCOC(=O)N1C(=O)[C@@]2(c3cc(C#CCCO)ccc31)[C@H](c1ccc(O)cc1)N1[C@H](c3ccccc3)[C@H](c3ccccc3)OC(=O)[C@H]1[C@@H]2C(=O)Nc1nc2ccccc2s1` stands 1.09.
`C=CC[C@]1(C(=O)N2CCCCC2)N=C(c2ccc(OCCCO)cc2)O[C@H]1c1ccccc1N=[N+]=[N-]` yielded a composite z-score of 1.08.
`CCCC=C(CCC)[C@@H](NS(=O)(=O)c1cccc(C(F)(F)F)c1)c1ccc(C(=O)OC)cc1` returned a composite z-score of 0.0083.
In turn, `COc1ccc([Si](C)(C)[C@@H]2[C@@H](CC(=O)N(CCO)Cc3ccccc3)O[C@]3(C(=O)N(Cc4cccc(N5CCC5=O)c4)c4ccccc43)[C@H]2C)cc1` yielded a composite z-score of 0.941.
`COc1cc([C@@H]2N[C@H](C(=O)O)Cc3c2[nH]c2ccccc32)cc(OC)c1OC` returned a composite z-score of 0.475.
Molecule `COCC(=C=CC[C@H](O)c1ccc(OCCO)cc1)C[C@H](O)c1ccccn1` gave a composite z-score of -0.457.
On to `COCCOC(=O)N1C(=O)[C@@]2(c3cc(C#CC4(O)CCCCCC4)ccc31)[C@H](C(=O)N1CCCCCCC1)[C@H]1C(=O)O[C@H](c3ccccc3)[C@H](c3ccccc3)N1[C@@H]2c1ccc(O)cc1`, for which the composite z-score was determined as 0.995.
The molecule `C=CCC(OC(C)=O)[C@@H]1[C@@H](N(Cc2cc3ccccc3o2)C(=O)c2ccc(C)cc2)c2cc(OCCCO)ccc2N1C(=O)c1ccc2ccccc2n1` (stereo partly specified) registered a composite z-score of 0.197.
`C=C(COC)C(=O)CC[C@H](OC(=O)c1ccccc1-c1ccccc1C(=O)O)c1cccc(OCCO)c1` yielded a composite z-score of 0.985.
Molecule `CC(C)[Si](OCC[C@H]1O[C@]2(C(=O)N(Cc3ccccc3)c3ccccc32)[C@@H](C)[C@@H]1[Si](C)(C)O)(C(C)C)C(C)C` had a composite z-score of -0.0636.
Regarding `CO[C@H]1COC(=O)CC=C[C@H](C)[C@@H](OC)COC(=O)CC=C[C@@H]1C`, the composite z-score is -0.119.
The molecule `COCCOC(=O)N1C(=O)[C@@]2(c3cc(C#CC4=CCCCC4)ccc31)[C@H](C(=O)NC[C@H](O)c1ccccc1)[C@H]1C(=O)O[C@H](c3ccccc3)[C@H](c3ccccc3)N1[C@@H]2c1ccccc1OCCO` showed a composite z-score of 1.07.
`COc1cc2c(cc1OC)CN(C(=O)[C@H]1[C@@H]3C(=O)O[C@@H](c4ccccc4)[C@@H](c4ccccc4)N3[C@@H](c3ccc(O)cc3)[C@]13C(=O)Nc1ccc(C#CC4(O)CCCCCC4)cc13)CC2`: the composite z-score turned out to be 0.991.
